Inhibition data for 95 molecules are collected here from PubChem BioAssay AID624304 (Sanford-Burnham Center for Chemical Genomics, 2012).

Hit rate of the full screen: of about 360,000 compounds, about 1,800 (0.5%) were called active. For the sample, actives were picked, then their nearest neighbours and some compounds at random. Unmarked numbers belong to inactive results.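 Rule for the calls: active = interference check ratio from 0.5 to 1.5 plus GFP to RFP signal ratio inhibition reaching or exceeding a fixed threshold (cut at about 30% in these data, passing the limit was not always enough); inactive = the rest.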

A short description of this test: gst-4 reporter inhibition in live C. elegans – whole organism, uHTS, GFP/RFP fluorescence ratio, strain VP596, SKN-1 inhibitor project, primary screen (AID 624304). The settings on record: C. elegans VP596 Pgst-4::GFP/RFP ratio, acrylamide-induced, 24 h; at 21.8 µM; active compounds read high.
The inhibition is the relative decrease from the control value, in per cent. On to `C=CCC1(C#N)C(=S)NC(C)=C(C(=O)OCC)C1c1ccccc1` (stereo not given), for which the inhibition was 20.2%.

As for `CCn1nccc1C(=O)Nc1ccc(Cl)c(Cl)c1`, the inhibition was 44.5% (active).

On to `CC(=O)N1CCN(c2ccc(NCc3ccc(C(C)C)cc3)cc2)CC1`, for which the inhibition was 36.1% (active).

As for `CN(C(=O)c1ccccc1)c1nccnc1C#N`, the inhibition is -2.1%.

For the molecule `CCN(CC)S(=O)(=O)c1ccc(N(C)Cc2ccc(C(F)(F)F)cc2)nc1`, the inhibition is 3.82%.

Regarding `Cc1ccc(C)c(S(=O)(=O)N2CC(=O)Nc3ccccc32)c1`, the inhibition was -15.3%.

For `C=CC[C@@H](CC(=O)NCCO)C(=O)N[C@H](C)COC(=O)[C@@H](CC=C)CC(=O)OC(C)(C)C`, the inhibition was 4%.

With `Cn1cc(S(=O)(=O)N2CCN(c3ccc(F)cc3)CC2)c(=O)n(C)c1=O`, the inhibition was 1.81%.

On to `OCC[C@H]1C[C@H](O)[C@@H](O)[C@]2(CCCCO2)O1`, for which the inhibition was -7.25%.

In the case of `CC1CN(S(=O)(=O)c2ccc(C(=O)NN3CCN(C)CC3)cc2)CC(C)O1` (stereo not given), the inhibition was -5.41%.

On to `CCOc1ccc(C(CC(=O)O)NC(=O)COc2ccccc2)cc1` (stereo not given), for which the inhibition was 0.0857%.

Take `CCOc1cc2[nH]c(=S)n(CCCN3CCCC3=O)c(=O)c2cc1OCC`: the inhibition was -28.4%.

For the molecule `OC(c1ccc(Cl)c(F)c1)c1ncc(-c2ccccc2Cl)[nH]1` (stereo not given), the inhibition was 20.6%.

`CCc1ccc2oc(-c3ccc(N)cc3)nc2c1`: the inhibition was 39.8% (active).

Turning to `Cc1ccc(-c2ccc(CN3C(C(C)C)C(=O)N(Cc4cn(CCC5OCCO5)nn4)CCS3(=O)=O)cc2)cc1` (stereo not given), the inhibition is 12.6%.

`CC(Oc1ccc(Cl)cc1Cl)C(=O)/C=C/N(C)C` (stereo not given): the inhibition is -7.74%.

Regarding `Cc1onc(-c2ccccc2Cl)c1C(=O)NCCn1ccc2ccccc21`, the inhibition is 39.7% (active).

With `Cc1nn(CC2CC2)c(=O)n1N(C)c1ncc(C(F)(F)F)cc1Cl`, the inhibition is 3.57%.

For the molecule `CCCCNC(=O)CSc1nc2ccc(NC(=O)CSc3nnc(COc4ccccc4C)n3C)cc2s1`, the inhibition is 39.2% (active).

Turning to `Cc1nc2ncnn2c(C)c1CCC(=O)N1CCN(C(=O)c2ccco2)CC1`, the inhibition is -8.68%.

As to `CCn1nccc1C(=O)Nc1ccc(S(=O)(=O)NC23CC4CC(CC(C4)C2)C3)cc1`, the inhibition was 5.56%.

Consider `O=S(=O)(Cc1cc(Cl)nc(-c2cccnc2)n1)c1ccccc1`, for which the inhibition was -15.6%.

With `COc1ccc(C(=O)N(C)CC(O)c2ccccc2)cc1OC1CCN(C(C)=O)CC1` (stereo not given), the inhibition is -1.73%.

Turning to `O=[N+]([O-])c1cc([N+](=O)[O-])c(Oc2cc(F)cc(F)c2F)cc1NN1CCCCC1`, the inhibition was 15.8%.

Take `CCc1nc2c(OCc3ccc(C(=O)OC)cc3)cccn2c1N(C)C(=O)C(C)C`: the inhibition is 7.01%.

With `Cc1oc(-c2cccc(Cl)c2)[n+]([O-])c1C`, the inhibition is 20.3%.

For `COc1ccc(-c2cc(C(=O)n3cnc4ccccc43)c3ccccc3n2)cc1`, the inhibition was 38.1% (active).

As to `CCc1ccc2c(c1)C1(NN=C(c3ccccc3)S1)C(=O)N2` (stereo not given), the inhibition was 4.61%.

Take `CCCCn1ccnc1C(=O)c1cccc(S(=O)(=O)N2c3ccccc3CC2C)c1` (stereo not given): the inhibition was 41.7% (active).

As to `CCCCC(CC)C(=O)Nc1ccc(Cl)cn1` (stereo not given), the inhibition was -11.4%.

As to `Fc1ccc(N2N=C(c3cccs3)CC2c2ccco2)c(F)c1` (stereo not given), the inhibition was 12.6%.

`CCCSC(=S)NC1CCS(=O)(=O)C1` (stereo not given): the inhibition was 10.7%.

For the molecule `COC(=O)[C@]1(Cc2ccccc2)N[C@H](CN(C)S(=O)(=O)c2ccc(OC(F)(F)F)cc2)[C@@H]2C(=O)N(C)C(=O)[C@@H]21`, the inhibition was 3.7%.

Turning to `CCC(=O)Nc1ccc(S(=O)(=O)Nc2c(NC)c3ccccc3oc2=O)cc1`, the inhibition was 9.74%.

Take `CCn1c(SCc2cc(=O)n3ccsc3n2)nc2ccccc21`: the inhibition was 13.5%.

As for `CCOC(=O)C1CCCN(C(=O)COc2ccc(N(C)S(=O)(=O)c3ccc(C)cc3)cc2)C1` (stereo not given), the inhibition was -2.11%.

Consider `CCc1ccc(OCC(=O)OCC(=O)c2c(N)n(C)c(=O)n(C)c2=O)cc1`, for which the inhibition was -10%.

Consider `CCCOc1ccc(-c2c(C(=O)N/N=C/c3ccco3)nnn2-c2nonc2N)cc1`, for which the inhibition was 3.6%.

On to `O=C(CCCC(=O)N(CC(=O)NC1CCCC1)Cc1ccccc1Cl)Nc1ccccn1`, for which the inhibition is 12%.

As to `C[C@H]1NS(=O)(=O)c2cc(Cl)ccc2O[C@@H]1c1ccccc1`, the inhibition was 12.8%.

For `CC(C)Nc1ccc(-n2nc3ccccc3[n+]2[O-])cc1`, the inhibition is 8.98%.

Consider `N#C/C(=C/c1ccc(Cl)cc1)NC(=O)c1ccccc1`, for which the inhibition was -13.8%.

For `Cc1cccc(-c2nc3c(c(SCC(=O)N4CCOCC4)n2)CCCC3)c1`, the inhibition is 37.9% (active).

On to `Cc1ccc(-c2nc3c(Cl)cc(C(F)(F)F)cn3c2Cc2cccc(Cl)c2)cc1`, for which the inhibition was 9.6%.

Take `Fc1c(F)c(C(F)(F)F)c(F)c(F)c1N1CCN(c2ccc3nnc(C(F)(F)F)n3n2)CC1`: the inhibition was -6.81%.

For `COCCn1c(=NC(=O)c2ccccc2[N+](=O)[O-])sc2cc(S(C)(=O)=O)ccc21`, the inhibition is 0.193%.

Turning to `COc1ccc(-c2nc(CS(=O)CC(=O)NCc3cccnc3)c(C)o2)cc1OC` (stereo not given), the inhibition is 0.495%.

As for `O=C(Nc1nn(Cc2ccccc2F)cc1Br)c1cccs1`, the inhibition was 6.46%.

Take `C#Cc1ccc(NC(=O)C2(C)CCN2C(=O)Cc2ccc(-c3ccccc3)cc2)cc1` (stereo not given): the inhibition is 8.15%.

For the molecule `Cc1ccc(-c2nc3ccc(Br)cn3c2Cc2ccccc2C(F)(F)F)cc1`, the inhibition was 35.2% (active).

For `Cc1cc(N)n(-c2ccc(S(=O)(=O)N3CCCC3)cc2[N+](=O)[O-])n1`, the inhibition was -11.2%.

With `CC(=O)N(CN1C(=O)C2C3C=CC(C3)C2C1=O)c1cccc(Cl)c1` (stereo not given), the inhibition was 16.7%.

For the molecule `COc1ccc(CCC(=O)OCC(=O)Nc2ccc(C)c(S(=O)(=O)N(C)C)c2)cc1`, the inhibition was -9.73%.

With `Brc1ccc2nc(N3CCCC3)sc2c1`, the inhibition was 52% (active).

Turning to `O=C(c1ccc(=O)oc1)N1CCC(C(O)(c2ccccc2)c2ccccc2)CC1`, the inhibition was 22.9%.

Regarding `Clc1ccc(-c2csc(-c3ccncc3)n2)cc1`, the inhibition was 73.1% (active).

For the molecule `COC(=O)c1ccc(COC(=O)c2c(C)nn(Cc3ccccc3Cl)c2Cl)o1`, the inhibition is -0.292%.

In the case of `C[C@H]1CN(c2ccc(Br)cc2)C(=O)[C@@H]1CC(=O)Nc1ccc(Br)cc1`, the inhibition is -1.36%.

Take `COc1ccc(C(=O)NC(=S)Nc2ccccc2N2CCN(S(C)(=O)=O)CC2)cc1OC`: the inhibition was 41% (active).

Turning to `O=C1/C(=C/c2cccs2)CCc2ccccc21`, the inhibition is 41.9% (active).

Take `O=Cc1c(Cl)cccc1Cl`: the inhibition is 2.42%.

For `CCC(C(=O)NCc1ccccc1)n1c(Cc2cc(F)cc(F)c2)nc2ccccc21` (stereo not given), the inhibition was -5.9%.

As for `CC1(C)Cc2ccccc2-c2nnc(-c3cccc(O)c3)n21`, the inhibition is 27.7%.

Regarding `COc1ccccc1-c1cc(NC(C)=O)c2ncc(-c3ccc(F)cc3)n2c1`, the inhibition is 18.1%.

Consider `CCCCN1C(=S)NC[C@@H]1C(C)CC` (stereo not given in full), for which the inhibition was -0.152%.

As for `FC(F)(F)c1ccnc(Oc2ccc(C3=NCCS3)cc2)c1`, the inhibition is 44.7% (active).

For the molecule `COc1cccc(CNC(=O)COc2cc(O)c3c(c2)OC(C)(C)CC3=O)c1`, the inhibition is 8.05%.

In the case of `Cn1nc(C(C)(C)C)c([N+](=O)[O-])c1C(N)=O`, the inhibition is 11.7%.

As for `CCCCOc1ccc(N(CC(=O)NC(C)C)C(=O)CCC(=O)Nc2ccccn2)cc1`, the inhibition was -1.05%.

For the molecule `COc1cccc(CNc2nc(NCc3cccs3)nc3ccsc23)c1`, the inhibition is 6.96%.

On to `CCOc1ccc(CNC(=O)C2CC(=O)N(C3CCCC3)C2)cc1OC` (stereo not given), for which the inhibition is 8.98%.

For the molecule `Cc1nc2c(-c3ccc(F)cc3)c(C)nn2c(C)c1CCC(=O)N1CCN(c2ccccn2)CC1`, the inhibition was -5.8%.

Regarding `COc1ccc(C(O)c2nc(-c3ccc(OC)nc3)cs2)cc1` (stereo not given), the inhibition is -3.44%.

For the molecule `Cn1c(SCC(=O)OC2CCCCC2)nnc1-c1ccc(S(=O)(=O)N2CCCC2)cc1`, the inhibition is -4.66%.

As for `CC1(C(=O)NS(=O)(=O)c2ccccc2)CCN1C(=O)Cc1ccc(-c2ccccc2)cc1` (stereo not given), the inhibition was 14.5%.

Turning to `COCCN1C(=O)N(c2ccc(Cl)cc2)C(=O)C1CC(=O)Nc1cc(OC)cc(OC)c1` (stereo not given), the inhibition was 17%.

Turning to `CCCc1cc(=O)n2[nH]c(SCc3ccccc3)nc2n1`, the inhibition was 11.9%.

`CCN(CC)P(=O)(/C(Cl)=C\Nc1c(C)n(C)n(-c2ccccc2)c1=O)N(CC)CC`: the inhibition was 38.6% (active).

Consider `Cc1cc(C)c2cc(C#N)c(N3CCNCC3)nc2c1`, for which the inhibition is 5.2%.

For `COc1cccc(NC(=O)C(C)Oc2ccccc2)c1` (stereo not given), the inhibition is 51.2% (active).

Consider `Cc1ccc(-c2nc(CS(=O)CC(=O)NC3CCCC3)c(C)o2)cc1` (stereo not given), for which the inhibition is 5.39%.

On to `CCn1c(SCC(=O)Nc2nc(C)cs2)nnc1C(C)NC(=O)c1ccccc1` (stereo not given), for which the inhibition is -5.72%.

Take `CC(=O)c1c(C)n([O-])c2ccccc2[n+]1=O`: the inhibition is 36.9% (active).

With `CCCCOC(=O)Nc1sc2nc(C)cc(C)c2c1-n1cccc1`, the inhibition is -12.8%.

Consider `CN1CN(C)c2ccc([N+](=O)[O-])c3cccc1c23`, for which the inhibition was 38.8% (active).

Turning to `O=C(Nc1ccc(Cl)c(Cl)c1)N1CC=C(c2ccccc2)CC1`, the inhibition was 13.1%.

On to `COc1cccc(CNC(=O)C2CCCN(c3ncnc4c3nc3n4CCCCC3)C2)c1` (stereo not given), for which the inhibition was 15.4%.

As to `Cc1cc(C)cc(NC(=O)C2CCCN(S(=O)(=O)c3ccc4[nH]c(=O)ccc4c3)C2)c1` (stereo not given), the inhibition was 11.9%.

Regarding `O=C(NCCc1nnc2ccc(SCC(=O)N3CCOCC3)nn12)c1ccccc1`, the inhibition is 9.19%.

Regarding `CCOC(=O)C1CCN(C(=O)C2CCN(S(=O)(=O)CC)CC2)CC1`, the inhibition is 6.26%.

For `Clc1ccc(C[n+]2cc(-c3ccc(Cl)cc3)n3c2CCC3)cc1`, the inhibition is 0.364%.

Take `CCCCSc1nnc(-c2ccc(C)cc2)o1`: the inhibition is 1.11%.

`Cc1ccc(-c2nc(-c3ccncc3)no2)c(C)c1`: the inhibition is 37% (active).

Consider `Cn1c(=O)c2c(ncn2CC(COCc2ccccc2Cl)OCc2ccccc2Cl)n(C)c1=O` (stereo not given), for which the inhibition was -6.9%.

Take `CCOc1ccc(N2C(=O)/C(=C/c3ccc(C)o3)N(C)C2=S)cc1`: the inhibition is -1.02%.
